Source: PubChem BioAssay (NCATS)
Records with an inconclusive call do not appear. Active and inactive are the calls of the source. Calls come from the whole dose curve; as a rule, active = well fitted inhibition curve with a large enough effect; inconclusive = small, poorly fitted or top-dose-only effect; inactive = flat fitted curve, though single readings scatter.
Potency is the fitted concentration of half-maximal effect.

What follows are compounds tested on HEK293 (assay: Cytotoxic Profiling of Annotated Libraries Using Quantitative High-Throughput Screening (AID 1296008; note: nearly all actives have a fitted effect of over 60% in size)). Conditions: Five cell lines viability, CellTiter-Glo ATP luminescence, 48-72 h; max response: stronger effect = lower value.
Method in brief: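 Cells exposed to compounds for 48 or 72 hr at 37 degrees Celsius. Viability read as ATP-coupled luminescence with CellTiter-Glo after 10 min at room temperature.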
In the case of `C=C1C(=O)OC2/C=C(\COC(C)=O)CC/C=C(\C=O)CC(OC(=O)C(C)CC)C12` (stereo not drawn), the Potency is reported as 3.55 µM (active). `COc1cc2c(cc1OC)CN(C(=O)/C=C/c1c(-c3ccccc3)n(C)c3ncccc13)CC2` was tested, and the Potency was 7.31 µM (active). In the case of `CCC(CC)C(c1ccc(Nc2nc3ccccc3s2)cc1)n1cncn1` (stereo not drawn), the Potency is reported as 10.3 µM (active). With `CC[C@@H](C)[C@@H]1OC2(C=C[C@H]1C)C[C@@H]1C[C@H](C/C=C(\C)[C@H](O[C@H]3C[C@H](OC)[C@H](O[C@H]4C[C@H](OC)[C@H](NC(C)=O)[C@H](C)O4)[C@H](C)O3)[C@H](C)/C=C/C=C3\CO[C@H]4[C@H](O)C(C)=C[C@@H](C(=O)O1)[C@@]34O)O2` (stereo partly drawn) the Potency was 3.21 µM (active). `C/C=C(/C)C(=O)O[C@H]1C=C(CO)C(=O)[C@H](OC(=O)/C(C)=C/CO)[C@H]1C(C)C` was tested, and the Potency was 3.6 µM (active). With `C[C@H]1[C@H](/C=C/c2ccc(-c3ccccc3C#N)cn2)[C@@H]2[C@@H](C)OC(=O)[C@@H]2C[C@@H]1C` the Potency was 13 µM (active). With `C=C1C(=O)OC2/C=C(\C)CC3C=C(CC/C=C(\C)CCC12)C(=O)O3` (stereo not drawn) the Potency was 11.4 µM (active). For `Cc1c[nH]c2ncnc(N3CCC(CN)(C(=O)Nc4cccc(OC(=O)N(C)C)c4)CC3)c12`, the Potency was 3.66 µM (active).
